# According to PubChem BioAssay AID651871 (Sanford-Burnham Center for Chemical Genomics, 2012):
# Tested on: H9c2
# Assay: protection of cardiomyocytes from stress damage, SAR follow-up, cell-based, panel, H9c2 and HL-1, ATP luminescence, set 2 (AID 651871);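 further: cells exposed to stressor for 2 h before ATP readout; reference of the scale not given here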
# Settings: H9c2/HL-1 cardiomyocytes, 2-deoxyglucose stress, with 2-deoxyglucose, run 4, at 39.5 µM (top of the series)
compound,measurement,value
COc1ccc2c(c1OC)C(=O)N1c3ccccc3C(=O)N(Cc3cccc(Cl)c3Cl)C21 (stereo unspecified),activity (protection/inhibition),71%
